Here are results for 24 molecules from PubChem BioAssay (Tox21).

Assay [1] can be described thus: qHTS assay for small molecules that induce genotoxicity in human embryonic kidney cells expressing luciferase-tagged ATAD5 (AID 651632). Note: nearly all actives have a fitted effect of over 15% in size. In outline: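 Increased luciferase signal from ATAD5-tagged reporter cells indicates DNA-damage-driven ATAD5 induction. HEK293T cells are treated for 16 hr at 37C before detection with Amplite.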
(Quantitative high-throughput screening tests each substance at several concentrations.)

A short description of assay [2]: qHTS assay for small molecule agonists of the p53 signaling pathway - cell viability (AID 651633; calls by dose curve; note: nearly all actives have a fitted effect of over 30% in size; note: potency is the fitted concentration of half-maximal effect). The essentials:
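p53RE-bla cells, seeded at 4,000 per well and rested 5 h at 37 C/5% CO2, received compounds in DMSO for 16 h at 37 C. CellTiter-Glo was then added, and luminescence was read after 30 min at room temperature to gauge cytotoxicity.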

Assay [3] can be described thus: qHTS assay for small molecules that induce genotoxicity in human embryonic kidney cells expressing luciferase-tagged ATAD5 - cell viability (AID 651634; calls by dose curve; note: nearly all actives have a fitted effect of over 25% in size; note: potency is the fitted concentration of half-maximal effect). In outline: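 Cytotoxicity counterscreen in HEK293T cells bearing an ATAD5-luciferase reporter: live-cell protease activity measured by CellTiter-Fluor fluorescence after 15.5 hr compound exposure.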
Assay [4] is described as follows: qHTS assay for small molecule disruptors of the mitochondrial membrane potential - cell viability (AID 720634; calls by dose curve; note: nearly all actives have a fitted effect of over 20% in size; note: potency is the fitted concentration of half-maximal effect). The essentials:
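After overnight attachment at 37 C, HepG2 cells received compound or DMSO vehicle for 1 hr. Viability is then taken from ATP-driven luminescence following a 30 min room-temperature CellTiter-Glo step.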

Assay [5] is described as follows: qHTS assay to test for compound auto fluorescence at 590 nm (red) in HepG2 cells (AID 720674). In outline: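 Intrinsic compound fluorescence in the red window (Ex/Em 540/590 nm) is measured in attached HepG2 cells exposed for 1 hr, DMSO vehicle as baseline, benchmarked to Rose Bengal sodium.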
The nature of assay [6]: qHTS assay to test for compound auto fluorescence at 535 nm (green) in HepG2 cells (AID 720675).
The nature of assay [7]: qHTS assay to test for compound auto fluorescence at 460 nm (blue) in HEK293 cells (AID 720678). In outline:
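Auto fluorescence in the blue band was quantified as triamterene equivalency. HEK293 cells were seeded at 2,000/well, dosed after a 4-5 hr attachment, and kept overnight at 37C before the 405/460 nm reading.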

The nature of assay [8]: qHTS assay to test for compound auto fluorescence at 590 nm (red) in HEK293 cells (AID 720679). The essentials: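 Autofluorescence equivalency to Rose Bengal sodium, 540/590nm, in HEK293 cells exposed overnight to 23 nL compound per well.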
Assay [9] in a line: qHTS assay for small molecule disruptors of the mitochondrial membrane potential (AID 720635). Note: potency is the fitted concentration of half-maximal effect. In outline:
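HepG2 cells (2,000/well) attached overnight at 37C, then took compound for 1 hr at 37C, 5% CO2. Mito-MPS dye was added for 30 min; fluorescence was read at 490/535 nm (monomers) and 540/590 nm (aggregates).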

Each structure is given as a SMILES string. “And” between values parts separate entries of the source, which are not always exact repeats. Equal values may be shown once. Values without a mark were called inactive. Inconclusive results are not listed. The source made the active and inactive calls. Unless noted, calls come from the whole dose curve; as a rule, active = well fitted curve in the direction sought with a large enough effect in the repeat runs; inconclusive = weak or mixed curves; inactive = no such curve, though single readings can be large; an effect the other way counts as inactive or inconclusive.
% is set by controls: 0 for no effect and ±100 for the full control effect.

Consider `CCCCCC/C=C\CCCCCCCC(=O)O`, for which the Potency result in [1], in [2], in [3], in assay [4], in [5] and in assay [6] was “inactive” throughout. Besides, the Potency entry in [7] and in [8] was “inactive” throughout.
With `CC[N+](CC)(CC)CCOC(=O)C(C1CCCC1)C1CCCC1`, the Potency entry in [1], in assay [2], in assay [3], in assay [4], in assay [5] and in assay [6] was “inactive” each time. The Potency entry in assay [7] and in assay [8] was “inactive” each time.
As to `Nc1ccc(Oc2ccc(Cl)cc2)cc1`, the Potency entry in assay [1], in [2], in assay [3], in [4], in assay [5] and in [6] was “inactive” throughout. Moreover, the Potency result in assay [7] and in assay [8] was “inactive” each time.
As to `Cc1c(C)c([N+](=O)[O-])c(C(C)(C)C)c([N+](=O)[O-])c1C`, the Potency result in assay [1], in assay [2], in assay [3], in assay [5], in [6] and in [7] was “inactive” throughout. The Potency entry in assay [8] was “inactive”. Moreover, the Potency in assay [9] is 30.6 µM (active).
As to `CCc1cccc(CC)c1NC(=O)CN(CC(=O)O)CC(=O)O`, the Potency result in assay [1], in [3] and in assay [4] was “inactive” each time. Further, in [5], the fluorescence, relative to Rose Bengal is 0.215% [at 18.6 µM]. The fluorescence, % of fluorescein control in [6] is -0.0501% [at 18.6 µM]. Further, the fluorescence, % of triamterene in assay [7] is -0.194% [at 18.6 µM]. In assay [8], the fluorescence, % of fluorescent control is -0.732% [at 18.6 µM].
For `OCC(F)(F)F`, the Potency result in assay [1], in [2], in [3], in assay [4], in assay [6] and in assay [7] was “inactive” in each case. In addition, the Potency entry in assay [8] was “inactive”.
Regarding `Cc1cccc(C(=O)O)c1O`, the Potency result in assay [1], in assay [3], in [4], in assay [9], in assay [5] and in assay [6] was “inactive” in each case. The Potency result in assay [7] and in assay [8] was “inactive” throughout.
Consider `O=C(Nc1ccc2c(O)c(N=Nc3ccc(N=Nc4ccc(S(=O)(=O)O)cc4)cc3)c(S(=O)(=O)O)cc2c1)c1ccccc1`, for which the Potency entry in assay [1], in assay [4], in [5], in assay [6], in [7] and in assay [8] was “inactive” each time. For the same molecule, the Potency in assay [3] is 48.6 µM (active).
With `CN1CCN2c3ccccc3Cc3ccccc3C2C1` (stereo not drawn), the Potency result in assay [1], in assay [3], in assay [4], in [5], in [6] and in assay [7] was “inactive” each time. The Potency result in assay [8] is “inactive”.
`CC(C)(C)c1csc(-c2cc3cc(OCc4ccccc4CC(=O)O)ccc3o2)n1`: the Potency entry in [1], in [5], in assay [6], in assay [7] and in [8] was “inactive” throughout. Further, the values for the Potency in assay [3], in [4] and in [9] were 24.3 µM (active), 61.1 µM (active) and 4.86 µM (active), respectively.
Take `COC(=O)c1ccccc1OC`: the Potency entry in assay [1], in assay [2], in assay [3], in assay [4], in [9] and in [6] was “inactive” in each case. Further, the Potency result in assay [7] and in assay [8] was “inactive” each time.
Consider `Cc1ccc(C(C)C)cc2c(C)ccc1-2`, for which the Potency result in assay [1], in assay [3], in [4], in [9], in [5] and in [6] was “inactive” throughout. Moreover, the Potency entry in [7] and in assay [8] was “inactive” throughout.
`Cc1c(C)c2c(c(C)c1O)CC[C@@](C)(CCC[C@H](C)CCC[C@H](C)CCCC(C)C)O2`: the Potency result in assay [1], in assay [3], in assay [4], in assay [9], in assay [5] and in assay [6] was “inactive” throughout. Moreover, the Potency result in assay [7] and in assay [8] was “inactive” throughout.
As for `CCCCCCCCCCCCOCCOCCOCCOCCOCCOCCOCCOCCOCCO`, the Potency entry in [1], in assay [6], in assay [7] and in assay [8] was “inactive” in each case. Also, the Potency in assay [2] was 26.6 µM (active); in assay [9] it was 19.7 µM (active).
`COc1ccc2cc1Oc1ccc(cc1)C[C@H]1c3c(cc4c(c3Oc3cc5c(cc3OC)CCN(C)[C@@H]5C2)OCO4)CCN1C`: the Potency result in [1], in assay [2], in [4], in assay [5], in assay [6] and in assay [7] was “inactive” each time. In addition, the Potency entry in [8] is “inactive”. Further, the Potency in [3] is 29.8 µM (active).
Consider `CN(C)c1ccc(C(=C2C=CC(=[N+](C)C)C=C2)c2ccc(N(C)C)cc2)cc1`, for which the Potency entry in [1], in [5], in assay [6], in [7] and in assay [8] was “inactive” each time. Also, the Potency in [2] is 10.6 µM (active) and 9.64 µM (active) and 30.6 µM (active); in assay [3], 11.9 µM (active) and 21.6 µM (active) and 24.3 µM (active); in assay [4], 54.2 µM (active).
As to `CCO[C@@H]1O[C@H](C(COCc2ccccc2)OCc2ccccc2)[C@H](OCc2ccccc2)[C@H]1O` (stereo partly drawn), the Potency entry in [2] and in assay [3] was “inactive” throughout. Moreover, the Potency in [9] was 11.4 µM (active). For the same molecule, the fluorescence, relative to Rose Bengal in assay [5] is -0.664% [at 18.6 µM]. Moreover, the fluorescence, % of fluorescein control in [6] was -0.0707% [at 18.6 µM]. Moreover, in assay [7], the fluorescence, % of triamterene was -0.0314% [at 18.6 µM]. The fluorescence, % of fluorescent control in assay [8] was 0.894% [at 18.6 µM].
As for `O=C1NC(=O)[C@@H]2CC=CC[C@H]12`, the Potency entry in [3], in [4], in assay [9], in assay [5], in assay [6] and in [7] was “inactive” throughout. Also, in assay [8], the Potency entry was “inactive”.
As for `Cc1cc(-n2nc3ccc(Cl)cc3n2)c(O)c(C(C)(C)C)c1`, the Potency entry in assay [2], in assay [3], in assay [4], in [9], in assay [5] and in assay [6] was “inactive” in each case. Further, the Potency entry in assay [7] and in [8] was “inactive” throughout.
For `CCOC(=O)c1ccc(C2CCC(NC[C@H](O)COc3ccc(O)c(NS(C)(=O)=O)c3)CC2)cc1` (stereo partly drawn), the Potency result in assay [3], in assay [4], in assay [5], in assay [6], in assay [7] and in assay [8] was “inactive” throughout.
As to `CCCC1CCC(=O)CC1`, the Potency entry in assay [3], in assay [4], in assay [9], in [5], in assay [6] and in assay [7] was “inactive” in each case. Further, the Potency result in assay [8] was “inactive”.
Regarding `Nc1nc(-c2ccccc2)cs1`, the Potency result in assay [2], in [3], in assay [4], in assay [5], in [6] and in [7] was “inactive” each time. Besides, in [8], the Potency result is “inactive”.
As to `Cc1ccc(O)c(O)c1`, the Potency result in assay [1], in [3], in assay [4], in assay [5], in assay [6] and in assay [7] was “inactive” in each case. In addition, in assay [8], the Potency entry is “inactive”.
Take `CC(C(=O)O)c1ccc2c(c1)[nH]c1ccc(Cl)cc12` (stereo not drawn): the Potency entry in assay [2], in assay [3], in assay [4], in assay [5], in assay [6] and in assay [7] was “inactive” throughout. Moreover, in [8], the Potency result is “inactive”.
